Tau fibril ThT = blocks human tau fibril formation measured by thioflavin T. P10636. recombinant tau K18 P301L, heparin-induced fibrillization, ThT fluorescence. Potency, µM (highest dose often 57.4 µM), usual class: inhibitors. hit rate 2.1% among 270,000. AID 1460; also: nearly all actives have a fitted effect of over 55% in size
Target sequence (P10636 561-689 P618L limits assumed): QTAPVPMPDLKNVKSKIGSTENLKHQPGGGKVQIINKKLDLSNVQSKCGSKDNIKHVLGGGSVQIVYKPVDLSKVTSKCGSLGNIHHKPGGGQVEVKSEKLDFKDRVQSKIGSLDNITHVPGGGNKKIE
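Heparin-induced (20 uM) aggregation of recombinant human K18 P301L tau, 15 uM unlabeled with 0.24 uM labeled, pH 7 acetate buffer, 6 hr at 37 C with compound. Fibrils quantified by 30 uM ThT fluorescence after 1 hr ambient incubation.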
Tau fluor counter = counter-screen for tau fibril formation inhibitors; tau K18 P301L Alexa594 fluorescence, heparin fibrillization; Potency, µM (doses to about 57.7 µM); hit rate 0.93% among 280,000; also: nearly all actives have a fitted effect of over 55% in size
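Human tau K18 P301L (15 uM unlabeled, 0.24 uM Alexa 594-labeled) in 100 mM sodium acetate pH 7 with 20 uM heparin, 6 hr at 37 C. ThT 30 uM added, 1 hr ambient; Alexa 594 FP and total fluorescence read at 555/632 nm.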
ALDH1A1 inh = ALDH1A1 (human) enzyme inhibition | P00352 | Purified ALDH1A1, NADH fluorescence, propionaldehyde substrate | hit rate 7.3% among 220,000 | Potency, µM (highest dose often 75.3 µM), usual class: inhibitors; active = well fitted inhibition curve with a large enough effect, not every such curve was filed as active; inconclusive = small, poorly fitted or top-dose-only effect, or another doubt; inactive = no such curve, though single readings can be large or run the other way
NPSR antag = antagonists of human neuropeptide S receptor cAMP signaling. Q6W5P4. CHO-NPSR cells, cAMP TR-FRET, antagonist mode. Potency, µM (doses to about 38.3 µM), hits mostly inhibitors. hit rate 1% among 220,000. AID 1461; also: nearly all actives have a fitted effect of over 50% in size
Target sequence (Q6W5P4 whole entry, looked up): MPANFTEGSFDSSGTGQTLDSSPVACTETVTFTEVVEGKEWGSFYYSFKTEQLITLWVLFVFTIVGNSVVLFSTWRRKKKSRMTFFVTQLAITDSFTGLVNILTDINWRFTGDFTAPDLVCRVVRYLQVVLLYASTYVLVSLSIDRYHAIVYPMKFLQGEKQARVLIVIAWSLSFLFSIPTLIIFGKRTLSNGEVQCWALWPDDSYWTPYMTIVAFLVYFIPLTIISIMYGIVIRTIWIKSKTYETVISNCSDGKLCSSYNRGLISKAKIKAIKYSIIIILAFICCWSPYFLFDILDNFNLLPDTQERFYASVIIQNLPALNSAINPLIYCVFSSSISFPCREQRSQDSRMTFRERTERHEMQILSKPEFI
Tau FP inhib = blocks human tau fibril formation measured by polarization. Potency, µM (top dose mostly 57.7 µM), most hits filed as inhibitors. K18 P301L tau heparin fibrillization, Alexa594 FP, 6 h. hit rate 0.39% among 280,000; also: nearly all actives have a fitted effect of over 55% in size
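Quantitative HTS format: compounds meet 15 uM recombinant K18 P301L tau and Alexa 594-tau tracer in 100 mM sodium acetate pH 7; 20 uM heparin triggers fibrillization at 37 C over 6 hr; FP gives the signal.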
HPGD inh = inhibitors of human 15-hydroxyprostaglandin dehydrogenase (HPGD). P15428. purified HPGD, NADH fluorescence kinetic, PGE2 substrate. Potency, µM, usual class: inhibitors. hit rate 4.3% among 150,000; active = well fitted inhibition curve with a large enough effect, not every such curve was filed as active; inconclusive = small, poorly fitted or top-dose-only effect, or another doubt; inactive = no such curve, though single readings can be large or run the other way
Target sequence (P15428 whole entry, looked up): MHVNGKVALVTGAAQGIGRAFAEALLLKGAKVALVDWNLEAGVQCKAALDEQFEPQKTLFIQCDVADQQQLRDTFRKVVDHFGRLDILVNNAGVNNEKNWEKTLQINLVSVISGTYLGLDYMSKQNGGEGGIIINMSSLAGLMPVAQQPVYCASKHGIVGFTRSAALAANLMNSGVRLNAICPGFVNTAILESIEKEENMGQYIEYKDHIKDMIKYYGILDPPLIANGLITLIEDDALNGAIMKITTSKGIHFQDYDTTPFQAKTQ
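20 nM HPGD preincubated 15 min at room temperature with compound in 50 mM Tris-HCl pH 8, 0.01% Tween 20. Started with 1 mM NAD+ and 30 uM prostaglandin E2; NADH fluorescence (360/450 nm) read 5 times over 30-s intervals, last minus first.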
A number is an active result; 0 = inactive; ? = inconclusive; - = not tested or not shown; [ ] = another dose, or the depositor's remark. A selection: hits, their analogues and other compounds. The true share with any hit is near 9.5%. Unless noted, calls follow the shape of the dose curve; as a rule, active = well fitted curve in the direction sought with a large enough effect; inconclusive = small, poorly fitted or top-dose-only effect, or another doubt; inactive = no such curve, though single readings can be large; an effect the other way counts as inactive or inconclusive.

SMILES | Tau fibril ThT | Tau fluor counter | ALDH1A1 inh | NPSR antag | Tau FP inhib | HPGD inh
CCCCCC(=O)NC(=S)NC1C2CC3CC(C2)CC1C3 (stereo not drawn) | 0 | 0 | - | ? | 0 | -
O=C(C[N+]1(CC#Cc2ccccc2)CCCCC1)c1ccccc1 | 0 | 0 | 8.9µM | 0 | 0 | -
CC(C)(C)C(=O)NC1(C(F)(F)F)NC(=O)N(c2ccccc2F)C1=O (stereo not drawn) | 0 | 0 | - | 0 | 0 | -
O=C(NNS(=O)(=O)c1ccccc1[N+](=O)[O-])c1ccc(O)cc1 | 0 | 0 | 3.2µM | 0 | 0 | 13µM
CC(C)CN(CC#N)CC(C)C | - | - | 0[13.5 µM] | - | - | 0
Oc1ccc(/C=N/N2CCOCC2)c(O)c1O | 8.91µM | 0 | 7.08µM | 0 | 10µM | -
OC(c1ccccc1)C1CN(Cc2ccccc2)CCC1(O)c1ccccc1 (stereo not drawn) | 0 | 0 | 20µM | 0 | 0 | 0
CSC1=NC(NCCCO)c2c(sc3c2CC(C)(C)OC3)N1 (stereo not drawn) | 0 | 0 | ? | 0 | 0 | ?
N#Cc1ccc(CN2CCCC3(CCN(S(=O)(=O)c4ccccc4)CC3)C2)cc1 | - | - | ? | - | - | 0
Cc1nn(-c2ccccc2)c(Cl)c1/C=N/Nc1ccc(S(=O)(=O)Nc2ccccc2C(=O)O)cc1[N+](=O)[O-] | 8.9µM | ? | ? | 0 | 0 | 16µM
CCNC(=O)C1CCCN(c2nn3cc(-c4ccc(C)cc4)nc3s2)C1 (stereo not drawn) | ? | 0 | - | - | 0 | -
CCN(CC)c1ccc(NC(=O)/C=C\c2ccccc2Cl)cc1 | 4µM | 8.9µM[quencher] | 0 | 0 | 0 | 0
CN(C)c1ccc(/C=N/NC(=S)NCc2ccco2)cc1 | ? | 0 | ? | 0 | 0 | ?
CCc1c(-c2ccccc2)nc2ccccc2c1C(=O)NCCc1ccccc1 | 0 | 0 | - | - | 0 | -
CN(CC(=O)Nc1ccc(N2CCOCC2)cc1)CC(=O)Nc1ccc(N2CCOCC2)cc1 | ? | 0 | - | 0 | 0 | -
O=C(COc1ccccc1-c1ccccc1)NCc1ccco1 | 0 | 0 | 7.08µM | 0 | 0 | -
CC1=CC(=O)C2=C(C)C[C@@H]3OC(=O)[C@@H](C)[C@H]3C=C12 | 0 | 0 | 0 | - | 0 | 0
Cc1cc(C)cc(NC(=O)Nc2cc(S(=O)(=O)N(C)C)ccc2C)c1 | 0 | 16µM[quencher] | 0 | ? | ? | -
CC(C)C(C)(C#N)NC(=O)CSc1nc2scc(-c3ccco3)c2c(=O)n1-c1ccccc1 (stereo not drawn) | 10µM | 0 | 11µM | 0 | 7.9µM | 0
C=CCNCCOCCOc1ccccc1-c1ccccc1 | 0 | 0 | 0 | 0 | 0 | -
Cn1c(-c2cccc([N+](=O)[O-])c2)cnc1NCc1cccc([N+](=O)[O-])c1 | 0 | 0 | 4.7µM | 0 | 0 | -
Cc1cccn2c(=O)c3cc(C(=O)NC(C)c4ccccc4)c(=N)n(CCCn4ccnc4)c3nc12 (stereo not drawn) | 0 | 0 | ? | 0 | 0 | -
COc1ccc(N2C(=O)CC(Sc3nccc(C)n3)C2=O)cc1 (stereo not drawn) | 0 | 0 | 22µM | 0 | 0 | 0
CCOC(=O)c1cnc(SCC(=O)Nc2sc(C)c(C)c2C#N)nc1N | 0 | 0 | 31.6µM | 0 | 0 | 0
CC1=CC(=Nc2c(C)n(C)n(-c3ccccc3)c2=O)C=C(C)C1=O | 11µM | ? | 0 | 0 | ? | 0
SMILES | Tau fibril ThT | Tau fluor counter | ALDH1A1 inh | NPSR antag | Tau FP inhib | HPGD inh
CC(=O)N1CCc2c(sc3c2c(=O)n(Cc2ccccc2)c(=O)n3CC(=O)Nc2ccc(C)c(F)c2)C1 | ? | ? | - | - | 28.2µM | -
Cc1cc(C)c(S(=O)(=O)N2CCN(C(=O)N(C)C)CC2)c(C)c1 | ? | 0[2.34 µM] | 4.47µM | 0 | 0 | -
Cc1ccc(C(=O)O/N=C2\CC3CCC2(C)C3(C)C)cc1 (stereo not drawn) | ? | 0 | 13µM | 0 | 0 | 0
Cc1cccc(-n2c(C)cc(C=C3C(=O)c4ccccc4C3=O)c2C)c1 | ? | 0 | 1.6µM | ? | 0 | 0
Cc1cccc(NC(=O)CC2Nc3cccc4cccc(c34)NC2=O)c1 (stereo not drawn) | ? | 8.91µM[quencher] | ? | 0 | 0 | 0
COc1cc(N(C)C)c([N+](=O)[O-])cc1C(=O)NC(C)CNc1ccc([N+](=O)[O-])cc1Cl (stereo not drawn) | 0 | 0 | 1.6µM | 0 | 0 | 0
CCOc1ccc(NC(=O)CSc2nnc(-c3ccc(OCC)cc3)o2)cc1 | 0 | 0 | - | - | 0 | -
CSc1sc(C(=O)NCC2CC2)c2c1S(=O)(=O)N(C)c1ccccc1-2 | 0 | 0 | - | 0[7.67 µM] | 0 | -
CC(=O)Nc1ccc(N2C(=O)c3ccc(C(=O)Nc4nnc(SCc5ccc(F)cc5)s4)cc3C2=O)cc1 | ? | 0 | 0 | 0 | ? | -
CC(NC(=O)CNC(=S)N(Cc1cccs1)C1CCCC1)c1ccccc1 (stereo not drawn) | 0 | 0 | 16µM | 0 | 0 | -
O=C(Nc1cccc(C(F)(F)F)c1)C1CCCN1S(=O)(=O)c1cccc2nsnc12 (stereo not drawn) | 0 | 0 | - | - | 0 | -
CCCN=C1NC(=O)C(CC(=O)NCCc2ccccc2)S1 (stereo not drawn) | 0 | 0 | 28µM | 0 | 0 | -
Cc1ccc(C2CC(c3ccc(NS(C)(=O)=O)cc3)=NN2C(=O)c2ccco2)cc1 (stereo not drawn) | 0 | 0 | ? | 0 | 0 | 0
Cc1ccc(NS(=O)(=O)c2ccc(OCC(=O)Nc3cccc([N+](=O)[O-])c3)c(C)c2)cc1 | 0 | 14.1µM[quencher] | 0 | ? | 0 | 0
CCOc1ccc(N2C(=O)N(Cc3ccc(C)cc3C)c3ccccc3S2(=O)=O)cc1 | 0 | 0 | - | - | 0 | -
CCOc1ccc(NC(=S)Nc2ccccc2C2CC2)cc1 | 0 | 0 | 0 | 0 | 0 | -
Cc1ccc(NC(=O)CCc2nnc3n(C)c(=O)c4sccc4n23)cc1C | 0 | 0 | - | - | 0 | -
Cc1ccc(-c2nc(NCC3CCCO3)sc2C)cc1 (stereo not drawn) | 0 | 0 | 28µM | 0 | 0 | -
Cc1ccc(NC(=O)Cn2nc(C)c([N+](=O)[O-])c2C)cc1C | 0 | 0 | 20µM | 0 | 0 | -
CCOC(=O)C1(CCCc2ccccc2)CCN(C2CCN(C(C)=O)CC2)CC1 | 0 | 0 | ? | 0 | 0 | -
COc1ccc(C)cc1-n1nnnc1SCc1cc(=O)n2cc(C)ccc2n1 | 0 | 0 | ? | 0 | 0 | 0
Cc1ccc(SCC(=O)N2CCOCC2)cc1 | 0 | 0 | 0 | 0 | 0 | 0
Cc1cc(SCC(=O)N/N=C/c2ccc(O)c(O)c2O)c(C)cc1Br | 7.9µM | 14µM[quencher] | 4.5µM | 0 | 13µM | 10µM
Cc1ccc(NC(=S)C2=C(O)c3sccc3N(C)S2(=O)=O)cc1 | ? | 0 | 7.94µM | 0 | 0 | ?
O=C(Nc1ccc(Cl)cn1)c1cc2ccccc2o1 | 0 | 0 | 0 | 0 | 0 | 0

Compound activity from PubChem BioAssay.
